“And” between values parts separate entries of the source, which are not always exact repeats. Identical values can stand only once. Compounds without any hit were thinned out: in the full panel of roughly 83,000, 20% have a hit.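 Single-concentration screen, 48 h exposure, 96-well plates. Endpoint: percent growth. Below 10 = active.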 Some structures have more than one record in an assay (separate samples or runs), and their calls can disagree. The source made the active and inactive calls.
How the values were obtained:
Experiment in all cases: NCI-60 one-dose screen, 48 h (100 = growth as untreated, 0 = no growth, -100 = all killed)
T-47D breast = tested on: T-47D breast
BT-549 breast = tested on: BT-549 breast
SW-620 colon = tested on: SW-620 colon
MCF7 breast = tested on: MCF7 breast
HCT-116 colon = tested on: HCT-116 colon
HCC-2998 colon = tested on: HCC-2998 colon
KM12 colon = tested on: KM12 colon
MDA-MB-435 melanoma = tested on: MDA-MB-435 melanoma

Measured: growth

COc1ccc(Cl)cc1C(=O)NCCc1ccc(S(=O)(=O)NC(=O)NC2CCCCC2)cc1
inactive: T-47D breast; 10 µM 86% and 87.6% | T-47D breast; 100 µM 52.3% | BT-549 breast; 10 µM 109% and 107% | BT-549 breast; 100 µM 67% | SW-620 colon; 10 µM 99.3% and 109% | SW-620 colon; 100 µM 82.9% | MCF7 breast; 10 µM 108% and 102% | MCF7 breast; 100 µM 66.1% | HCT-116 colon; 10 µM 110% and 96.1% | HCT-116 colon; 100 µM 67.3% | HCC-2998 colon; 10 µM 126% and 118% | HCC-2998 colon; 100 µM 87.4% | KM12 colon; 10 µM 109% and 108% | KM12 colon; 100 µM 60.1%

CCN(CC)CCNc1ccc(C)c2sc3ccccc3c(=O)c12 (tested in a mixture with another compound)
12.2% (inactive) and 5.61% (active): MCF7 breast; 10 µM unless noted
inactive: T-47D breast; 10 µM unless noted 41% and 31.5% | BT-549 breast; 10 µM unless noted 46.4% and 79.4% | MDA-MB-435 melanoma; 10 µM unless noted 23.9% and 28.2% | SW-620 colon; 10 µM unless noted 24% and 20.5% | HCT-116 colon; 10 µM unless noted 19.4% and 19.9% | HCC-2998 colon; 10 µM unless noted 24.6% and 20.5% | KM12 colon; 10 µM unless noted 32.9% and 23.9%

C/C(=N\NC(=O)c1ccncc1)c1ccccc1O
inactive: T-47D breast; 10 µM unless noted 30.8% and 24.3% | BT-549 breast; 10 µM unless noted 52% and 20.7% | MDA-MB-435 melanoma; 10 µM unless noted 50.5% and 57.5% | SW-620 colon; 10 µM unless noted 34.2% and 42.3% | MCF7 breast; 10 µM unless noted 13.2% and 13.4% | HCC-2998 colon; 10 µM unless noted 25% and 32.1% | KM12 colon; 10 µM unless noted 31.9% and 34.4%
active: HCT-116 colon; 10 µM unless noted 5.77% and 2.15%

Cc1[nH]c(-c2nc3ccccc3[nH]2)c(C)c1C(=O)NC(C)C1CCCCC1 (configuration not stated)
active: T-47D breast; 100 µM -58.1% | BT-549 breast; 100 µM -81.6% | MDA-MB-435 melanoma; 100 µM -94.8% | MCF7 breast; 100 µM -73.7% | HCT-116 colon; 100 µM -76.8% | HCC-2998 colon; 100 µM -82.6% | KM12 colon; 100 µM -91.8%
inactive: T-47D breast; 10 µM 89% | BT-549 breast; 10 µM 95.5% | MDA-MB-435 melanoma; 10 µM 37.5% | MCF7 breast; 10 µM 71.1% | HCT-116 colon; 10 µM 85.5% | HCC-2998 colon; 10 µM 97.9% | KM12 colon; 10 µM 84.4%

CN1C(=O)C(N=Nc2ccc([N+](=O)[O-])cc2)SC1=S (configuration not stated)
inactive: T-47D breast; 10 µM unless noted 50.9% and 57.2% | BT-549 breast; 10 µM unless noted 71% and 67.8% | MDA-MB-435 melanoma; 10 µM unless noted 75.8% and 85.4% | SW-620 colon; 10 µM unless noted 49% and 60.3% | MCF7 breast; 10 µM unless noted 82.4% and 68.8% | HCT-116 colon; 10 µM unless noted 61.7% and 70.5% | KM12 colon; 10 µM unless noted 48.2% and 52.8%
active: HCC-2998 colon; 10 µM unless noted -0.382%

CC(=O)Nc1ccc(O)cc1
inactive: T-47D breast; 10 µM unless noted 116% and 103% and 93.9% | BT-549 breast; 10 µM unless noted 94.3% and 78.1% and 101% | MDA-MB-435 melanoma; 10 µM unless noted 105% and 109% and 110% | SW-620 colon; 10 µM unless noted 106% and 108% and 103% | MCF7 breast; 10 µM unless noted 100% and 68.3% and 107% | HCT-116 colon; 10 µM unless noted 100% and 120% and 104% | HCC-2998 colon; 10 µM unless noted 102% and 68.4% and 110% | KM12 colon; 10 µM unless noted 99.4% and 38.3% and 107%

CC(C)Cc1ccc(C(C)C(=O)NCc2ccc(Cn3c(=O)sn(CCCI)c3=O)cc2)cc1 (configuration not stated)
93% (inactive) and -72.6% (active): MDA-MB-435 melanoma; 10 µM unless noted
89.9% (inactive) and -81.9% (active): BT-549 breast; 10 µM unless noted
31.7% (inactive) and -61.4% (active): MCF7 breast; 10 µM unless noted
66.5% (inactive) and -63.2% (active): SW-620 colon; 10 µM unless noted
active: T-47D breast; 10 µM unless noted -49.3%
82% (inactive) and -72.9% (active): HCT-116 colon; 10 µM unless noted
91.5% (inactive) and -69.2% (active): HCC-2998 colon; 10 µM unless noted
99.2% (inactive) and -36.7% (active): KM12 colon; 10 µM unless noted

O=C(O)c1sccc1O
inactive: T-47D breast; 10 µM 53.9% | T-47D breast; 100 µM 18.2% | BT-549 breast; 10 µM 69.5% | BT-549 breast; 100 µM 11.6% | MDA-MB-435 melanoma; 10 µM 77.8% | SW-620 colon; 10 µM 93.3% | SW-620 colon; 100 µM 24% | MCF7 breast; 10 µM unless noted 15.4% [100 µM] | HCT-116 colon; 10 µM unless noted 15.5% [100 µM] | HCC-2998 colon; 10 µM 109% | HCC-2998 colon; 100 µM 38.5% | KM12 colon; 10 µM 78.3%
active: MDA-MB-435 melanoma; 100 µM 0.533% | KM12 colon; 100 µM 2.5%

Reference: PubChem BioAssay (NCI)
